Inconclusive results are not listed. Activity calls are given as the source filed them. Calls follow the shape of the dose curve; as a rule, active = well fitted curve in the direction sought with a large enough effect; inconclusive = small, poorly fitted or top-dose-only effect, or another doubt; inactive = no such curve, though single readings can be large; an effect the other way counts as inactive or inconclusive.
How the values were obtained:
[1] = qHTS for Inhibitors of Plasmodium falciparum (DD2) proliferation (AID 504314)
How it was run: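 SYBR Green growth assay: 72 h compound exposure of infected red cells (2.5% hematocrit, 0.3% parasitemia), then lysis and overnight dye staining, fluorescence 485/535 nm. Values scaled between DMSO and 0.29 uM artemisinin controls.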

[2] = qHTS for Inhibitors of Plasmodium falciparum (GB4) proliferation (AID 504315); also: nearly all actives have a fitted effect of over 50% in size
How it was run: (§1)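 Parasite growth measured as SYBR Green DNA fluorescence (ex 485, em 535 nm) after overnight lysis following 72 h culture at 37 °C, 0.3% parasitemia, 2.5% hematocrit. Values normalized against DMSO and 0.29 uM artemisinin controls, with plate-stack correction.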

[3] = qHTS for Inhibitors of Plasmodium falciparum (7G8) proliferation (AID 504316); also: nearly all actives have a fitted effect of over 65% in size
How it was run: as §1

[4] = qHTS for Inhibitors of Plasmodium falciparum (HB3) proliferation (AID 504318); also: nearly all actives have a fitted effect of over 60% in size
How it was run: as §1

[5] = qHTS for Inhibitors of Plasmodium falciparum (CP250) proliferation (AID 504320)
How it was run: as §1

Measured: Potency
Potency is read from the fitted curve at half-maximal effect.

COC(=O)C1=C(C(=O)OC)[C@@H]2N(C)c3ccc(OC)cc3[C@@]23C[C@@H](C(=O)OC)N(C(=O)c2ccc(Br)cc2)C3=N1
inactive: all assays above

O=C1c2cc(Br)ccc2O[C@@H](c2ccc3c(c2)OCO3)[C@@H]1O
inactive: all assays above

COC[C@@H](O)[C@@H](OC)[C@H](OC)[C@H](Cc1c(OC)cc(OC)cc1OC)OC
inactive: all assays above

CCCC[C@]12Cc3c(ccc4ccccc34)[C@H](O1)C1=C(O2)C(=O)c2ccccc2C1=O
active: [1] 1.69 µM | [2] 1.69 µM | [3] 1.51 µM | [4] 1.51 µM

COC(=O)CCCC1=CC2=C(c3ccccc3)C(=O)C(C)(OC(=O)C3CCCC3)C(=O)C2=CN1C1CC1 (stereo not drawn)
inactive: all assays above

COC(=O)C1=C(C(=O)OC)[C@@H]2N(C)c3ccccc3[C@@]23C[C@@H](C(=O)OC)N(S(=O)(=O)c2ccc([N+](=O)[O-])cc2)C3=N1
active: [2] 1.69 µM
inactive: [1]

CC(=O)c1ccc([C@@H]2C=C[C@H](O)[C@@H](CO)O2)cc1
inactive: all assays above

Nc1ccccc1C(=O)C=Cc1ccccc1
inactive: [1] | [2]

CC#CCN1c2ccccc2[C@]23C[C@@H](C(=O)OC)N(S(=O)(=O)c4ccc(OC)cc4)C2=NC(C(=O)OC)=C(C(=O)OC)[C@H]13
active: [2] 2.13 µM
inactive: [1]

CCN1C(=O)N[C@@H](c2ccccc2)C(C(=O)OC)=C1C
inactive: all assays above

COC(=O)C1=C(C(=O)OC)[C@@H]2N(C)c3ccccc3[C@@]23C[C@@H](C(=O)OC)N(S(=O)(=O)c2ccc(C(F)(F)F)cc2)C3=N1
active: [2] 2.13 µM
inactive: [1]

CC#CCN1c2ccccc2[C@]23C[C@@H](C(=O)OC)N(S(=O)(=O)c4ccc(C(F)(F)F)cc4)C2=NC(C(=O)OC)=C(C(=O)OC)[C@H]13
inactive: [1]
active: [2] 1.9 µM

CC[C@@H](C)CN1C(=O)N[C@@H](c2ccccc2)C(C(=O)OC)=C1C
inactive: [1] | [2] | [3]

CC(C)CON=C1C[C@@H](O)[C@@H](O)[C@@H]2[C@H]3C(=O)N(c4cccc(Oc5ccccc5)c4)C(=O)[C@@H]3CC[C@H]12
inactive: all assays above

CCOC(=O)NN=C1C[C@@H](O)[C@@H](O)[C@@H]2[C@H]3C(=O)N(C4CCCCC4)C(=O)[C@@H]3CC[C@@H]12
inactive: all assays above

C[C@H]1Cc2c(-c3ccccc3)nc3c(c2CO1)CN(C(=O)C1CC1)CC3
inactive: all assays above

CCN1C(=O)N[C@@H](CCc2ccccc2)C(C(=O)OC)=C1C
inactive: all assays above

COC(=O)C1=C(C(=O)OC)[C@@H]2N(C)c3ccccc3[C@@]23C[C@@H](CO)N(C(=O)C2CCC2)C3=N1
inactive: all assays above

COC(=O)C1=C(C(=O)OC)[C@@H]2Nc3ccccc3[C@@]23C[C@@H](C(=O)OC)N(S(=O)(=O)c2ccc4c(c2)OCCN4C)C3=N1
active: [2] 1.69 µM | [3] 1.51 µM
inactive: [1]

CC1(OC(=O)C2CCCC2)C(=O)C=C2C=C(c3ccsc3)N(CCCCO)C=C2C1=O (stereo not drawn)
inactive: all assays above

COC(=O)C1=C(C(=O)OC)[C@@H]2N(Cc3ccccc3)c3ccccc3[C@@]23C[C@@H](C(=O)OC)N(C(=O)C2CCC2)C3=N1
inactive: all assays above

CCN1C(=O)NC(c2ccco2)C(C(=O)OC)=C1C (stereo not drawn)
inactive: all assays above

CC1(C)O[C@@H](C(O)(c2cc(F)c(F)c(F)c2)c2cc(F)c(F)c(F)c2)[C@H](C(O)(c2cc(F)c(F)c(F)c2)c2cc(F)c(F)c(F)c2)O1
active: [1] 0.671 µM | [2] 0.953 µM | [3] 0.379 µM | [4] 0.536 µM | [5] 0.849 µM

C=CCN1c2ccccc2[C@]23C[C@@H](C(=O)OC)N(S(=O)(=O)c4ccc([N+](=O)[O-])cc4)C2=NC(C(=O)OC)=C(C(=O)OC)[C@H]13
inactive: [1]
active: [2] 1.51 µM | [3] 1.69 µM

C[C@H]1Cc2c(COc3ccccc3)nc3c(c2CO1)CN(C(=O)Nc1cccc(C#N)c1)CC3
inactive: all assays above

COC(=O)CCC(=O)OC1(C)C(=O)C2=CN(CCN3CCOCC3)C(c3ccc(OC)cc3)=CC2=C(Br)C1=O (stereo not drawn)
inactive: all assays above

C[C@H]1Cc2c(COc3ccccc3)nc3c(c2CO1)CN(C(=O)NCCc1c[nH]c2ccccc12)CC3
inactive: all assays above
